# Experimental data as given in ChEMBL document CHEMBL3988442, “University of Dundee, Small-Polar-MMV Screening Library” (2021).
# Among all 69,000 compounds or so, about 950 (1.4%) showed an effect of 50% or more. The sample holds strong results, similar compounds and a random draw of the others, so the mix is not that of the screen.
# Test system: Mycobacterium tuberculosis
# Assay: Cornell M. t heat shock assay; also: in the data most compounds retested in dose-response had high values
# Assay type: functional, organism-based
# Design: dose or concentration left out as unconfirmed
row,SMILES,Percent Effect [%]
1,O=C(c1cnc(-c2noc3cc(N4CCCC4)ccc23)s1)N1CCCC1,-6.808
2,Cc1ccc(CN2CC[C@@H](NC(=O)c3cccnc3)[C@H](O)C2)o1,8.326
3,CNC(=O)[C@H]1CO[C@H]2CCN(Cc3ccc4ccccc4n3)C[C@H]2C1.O=C(O)C(F)(F)F.O=C(O)C(F)(F)F,-6.104
4,Cc1nc[nH]c1C(=O)N1CCC2(CC1)CN(CCN(C)C)C(=O)O2,17.79
5,COc1nccnc1-c1cccc(-c2ccn(CC3COCCO3)n2)c1 (centres undefined),-10.15
6,CCCC(=O)NC1CCc2c(ccc(=O)n2Cc2csc(C)n2)C1.O=C(O)C(F)(F)F (centres undefined),46.41
7,Cc1ccc(-c2cc(C3CCNCC3)nc(C)n2)cc1.Cl,-12.8
8,O=C(Nc1ccccc1)N1C(CO)[C@]2(O)CC[C@H]1CC2 (some centres undefined),-13.23
9,Cc1cc(C(F)(F)F)nc(CCNC(C)Cn2nc(C)cc2C)n1 (centres undefined),1.181
10,CCOc1ccccc1C1CCCN1.Cl (centres undefined),3.065
11,O=C(c1cccnc1SCc1ccccc1)N1CC[C@@H](O)C1,7.782
12,Cc1nc(C2CCN(Cc3ncc[nH]3)CC2)no1.O=CO,-19.83
13,Cc1ccc(CN2CCC3(CC2)CCN(C(=O)c2cccnc2)C3)o1.O=C(O)C(F)(F)F,41.04
14,CN(C)c1ccc(NC(=O)NCC2CCOC2)cn1 (centres undefined),74.68
15,O=C(N[C@@H]1CN(CC2CC2)[C@@H]2CCCO[C@@H]21)c1cscn1.O=C(O)C(F)(F)F,21.59
16,COCCN1CC[C@@H]2OC[C@H](C(=O)NCc3cccs3)C[C@@H]2C1.O=C(O)C(F)(F)F,-7.487
17,CC(Nc1nc(-c2ccccc2)nc2c1CCNCC2)c1nccs1 (centres undefined),20.74
18,CN(C)S(=O)(=O)c1ccc(-c2nc(C#N)c(NC(C)(C)C)o2)o1.Cl,74.72
19,CC(=O)NC1CCN(c2cc(C3CCNCC3)nc(C)n2)C1 (centres undefined),-7.027
20,CCC(C)NC(=O)CS(=O)(=O)Cc1ccccc1Cl (centres undefined),-5.393
21,O=C(O)C(F)(F)F.O=S(=O)(C1CC1)N1C[C@@H]2COC[C@]2(COc2ccccn2)C1,-12.78
22,O=C(CS(=O)(=O)c1ccc(Cl)cc1)NC1CCCc2ccccc21 (centres undefined),17.58
23,Cc1ncccc1NC(=O)[C@@H]1CCO[C@@H]2CCN(c3ccccc3)C[C@@H]21.O=C(O)C(F)(F)F.O=C(O)C(F)(F)F,12.9
24,Cc1ccc(C2CCCN2S(=O)(=O)N(C)CCc2ccccn2)o1 (centres undefined),69.2

row,SMILES,Percent Effect [%]
1,NC(=O)Cn1c(SCc2noc(-c3ccsc3)n2)nnc1C1CC1,-1.649
2,Cc1cnn(CC(C)NCc2csc(-c3cccs3)n2)c1 (centres undefined),37.01
3,Cn1nc(C(=O)N2CCOCC2)cc1C(=O)Nc1ccc(Cl)cc1Cl,13.26
4,CC(C)C(=O)Nc1ccc2c(c1)ncn2CC(=O)NCCN(C)C,-3.322
5,O=C(Cc1cccc(F)c1F)NS(=O)(=O)c1ccc(Cl)cc1F,-11.18
6,CC(=O)N1CCN(Cc2ccccn2)CC2(CC(=O)N(C)C2)C1.O=C(O)C(F)(F)F.O=C(O)C(F)(F)F (centres undefined),-32.82
7,OCCNc1cc(N2CCC(n3cc(C4CCCC4)nn3)CC2)ncn1,8.872
8,CN(Cc1cccnc1)C1CC2(CCN(Cc3cccnc3)CC2)C1.O=C(O)C(F)(F)F.O=C(O)C(F)(F)F.O=C(O)C(F)(F)F,-1.954
9,COc1ccc(OC)c(CN(Cc2ccco2)Cc2[nH]cnc2C)c1.O=C(O)CC(O)(CC(=O)O)C(=O)O,-22.22
10,Cc1cnn(CC2CN(c3cnc4ccccc4n3)CCO2)c1 (centres undefined),103.1
11,COC1COC2(CCN(Cc3cccc(Cl)c3)CC2)C1.O=C(O)C(F)(F)F (centres undefined),-14.26
12,Cc1nc(CN(C)C2CCN(Cc3ccno3)C2)no1 (centres undefined),-9.493
13,CC(=O)N1CC[C@H]2OCC[C@@]2(C(=O)NCc2cnc(C)cn2)C1,51.19
14,O=C(Cc1ccccc1)N1CCCC2(COCCN(CC3CC3)C2)C1.O=C(O)C(F)(F)F (centres undefined),-3.666
15,CCn1nc(C)c(CN(CCOC)Cc2ccccn2)c1C,-2.912
16,CNC(=O)c1ccc2c(c1)C1(CCN(CCOC)CC1)C(=O)N2.O=C(O)C(F)(F)F,-17.93
17,Cc1ccc(Cl)cc1N1CCC(CNC(=O)CCn2ccnc2)C1 (centres undefined),172.3
18,CCOC(=O)C(C)Nc1cccc(COCc2ccco2)c1 (centres undefined),104.6
19,COc1ccc(OCCNCc2c(C)nn(C)c2N(C)C)cc1.Cl,36.3
20,Cc1ccc(N2CCC3(CCN(C(=O)N(C)C)CC3)CC2)nn1.O=C(O)C(F)(F)F,0.5325
21,CCOCC1CN(Cc2ccco2)Cc2nccn2C1.O=C(O)C(F)(F)F (centres undefined),-9.1
22,CCOC(=O)N1CC(=O)N(CCc2ccccc2)CC(O)C1 (centres undefined),15.03
23,O=C(O)C(F)(F)F.O=C1COC2(CCN(CC3CCC3)CC2)CN1c1cncnc1,-21.31
24,CS(=O)(=O)CC(=O)N1C[C@@H]2CN(Cc3ccoc3)CCO[C@@H]2C1,-0.05269

row,SMILES,Percent Effect [%]
1,Cc1ccccc1CN1CCCC1c1cccc(Nc2nccs2)n1 (centres undefined),106.1
2,COCc1nc2cc(NCc3ccc(C)o3)ccc2o1,60.09
3,CCc1nc(CN2CCCN(C(=O)c3cn[nH]c3C)CC2)cs1,14.33
4,Cc1cnn(CC2CCCN2CC(=O)Nc2cc(C)on2)c1 (centres undefined),-31.38
5,Cc1cc(N(C)CCN(C)C)n2nc(C)cc2n1,-8.3
6,O=C(NCc1ccccn1)c1cnc(C2CCCN2)cn1 (centres undefined),52.39
7,CN(C)c1cccc(CNC(=O)Nc2ccc3[nH]nnc3c2)n1,-8.207
8,CC(=O)N1CCC[C@@H](NCc2cccc(F)c2)[C@@H]1c1ccc(C)s1.Cl,4.639
9,O=C(O)C(F)(F)F.O=C(c1c[nH]cn1)N1CCC(F)(F)C2(CCN(c3ncccn3)C2)C1 (centres undefined),-10.36
10,CN(C)C(=O)N1C[C@@H]2CC[C@H](C1)N(C(=O)c1cccc(N(C)C)c1)C2,-44.86
11,Fc1ccc2[nH]c(C3CCCN3CCCn3cccn3)nc2c1 (centres undefined),-23.88
12,CC(Cn1cccn1)NCc1ccc(Cl)s1 (centres undefined),-2.882
13,CN(C)C[C@@H]1CN(C2CCN(c3ccc(Cl)cc3)CC2)C[C@@H]1CO,39.93
14,Cc1nc[nH]c1CN1C[C@@H]2CC[C@H](C1)N(C(=O)c1cnn(C)c1)C2,-6.364
15,O=C(C1=CCCC1)N1CCC2(CC1)CC(Oc1cccnc1)CO2.O=C(O)C(F)(F)F (centres undefined),-14.4
16,CCc1cc(N2CCC(n3cc(C(=O)NC4CC4)nn3)CC2)ncn1,51.27
17,Cc1occc1C(=O)NCC(=O)NCCOc1cccc(Cl)c1,34.75
18,CC(NC(=O)OC(C)(C)C)c1nnc(S(=O)(=O)Cc2ccc(Cl)cc2)o1 (centres undefined),103.1
19,CS(=O)(=O)N1CCc2ccc(=O)n(CCN3CCCC3)c2CC1.O=C(O)C(F)(F)F,21.99
20,O=C(O)C(F)(F)F.O=C(O)C(F)(F)F.c1cncc(CN2CC[C@H]3O[C@@H](COCC4CCOCC4)CC[C@H]32)c1,-5.632
21,Cc1noc(COCC(=O)Nc2ccc(Br)c(C)n2)n1,3.251
22,COc1ccc(NC(=O)C2OC(c3cccs3)=NN2C(C)=O)cc1 (centres undefined),19.1
23,CC(C)COC[C@@H]1CC[C@H]2[C@H](CCN2C(=O)c2ccncc2F)O1.O=C(O)C(F)(F)F,-34.7
24,CC(=O)N1CCN(Cc2ccncc2)CC2(CC(=O)N(C)C2)C1.O=C(O)C(F)(F)F.O=C(O)C(F)(F)F (centres undefined),-4.515

row,SMILES,Percent Effect [%]
1,CC(=O)N1N=C(c2ccncc2)OC1C(=O)N(C)CCc1ccccc1 (centres undefined),106
2,NC(=O)C1CCN(C(=O)Cc2cnc(-c3c(Cl)cccc3Cl)s2)CC1,65.47
3,COc1ccc(F)c(CN2CCCC3(CCN(S(C)(=O)=O)C3)C2)c1 (centres undefined),-18.53
4,O=C(NCCc1c[nH]c2ccc(F)cc12)C1(n2cnnn2)CCCCC1,102.2
5,CCN(C)S(=O)(=O)N1CCCC(c2nc(-c3ccccc3)c[nH]2)C1 (centres undefined),14.48
6,Cc1ccc2c(c1)C(NCc1ccccn1)CC2 (centres undefined),89.07
7,CC1=C(C#N)C(=O)NC(=O)/C1=C\c1c(C)nn(-c2ccc(Cl)cc2)c1O,-14.1
8,COCC1CC2(CCN(c3ccccn3)CC2)CN1C(C)C.O=C(O)C(F)(F)F.O=C(O)C(F)(F)F (centres undefined),-2.762
9,COCC1COCCC12CCN(Cc1nccs1)CC2.O=C(O)C(F)(F)F (centres undefined),8.236
10,Cl.NCCC(=O)Nc1ccc(-c2ccccc2)cc1,3.2
11,Cc1ccccc1CS(=O)(=O)Cc1nc(C2CC2)no1,92.63
12,Cc1cc(NCCSc2nccn2C)n2nc(C)c(C)c2n1,72.35
13,COCC(=O)NC[C@H]1CC[C@H](c2nnc(-c3ccncc3)o2)CC1,-43.76
14,O=C(O)C(F)(F)F.O=C(O)C(F)(F)F.O=C(O)C(F)(F)F.c1cncc(COCc2cncc3c2CCN(Cc2ccoc2)C3)c1,2.729
15,Cc1cc(N2CCOCC2)ccc1NC(C)c1nc(C(C)(C)C)no1 (centres undefined),72.1
16,Nc1cc(CCC2CN(Cc3ccc4cc[nH]c4c3)CCO2)ccn1 (centres undefined),-29.21
17,CN(C)S(=O)(=O)c1ccc(-c2nc(C#N)c(NC3CC3)o2)o1,78.01
18,Cc1cnn(CC2CN(Cc3nc(-c4ccoc4)no3)CCO2)c1 (centres undefined),8.998
19,CC(Nc1nc(-c2ccncc2)nc2c1CCNC2)c1ccccc1 (centres undefined),18.8
20,COCCn1cc2c(n1)C(CNCc1cccc(OC)c1)OCC2.O=C(O)C(F)(F)F (centres undefined),-15.92
21,COCCN(Cc1ccccn1)Cc1sccc1C,-13.89
22,CC(C)NC(=O)N1CCc2ncc(CN3CCOCC3)n2CC1.O=C(O)C(F)(F)F,-16.24
